Inconclusive results are not listed. Where a call stands in place of a potency, no number is given. Activity calls are given as the source filed them. The call rests on the fitted dose curve; in most records, active means well fitted curve in the direction sought with a large enough effect in the repeat runs; inconclusive means weak or mixed curves; inactive means no such curve, though single readings can be large; an effect the other way counts as inactive or inconclusive.
Molecular target: Aryl hydrocarbon receptor (Homo sapiens) (UniProt P35869)
Sequence (P35869 whole entry, looked up): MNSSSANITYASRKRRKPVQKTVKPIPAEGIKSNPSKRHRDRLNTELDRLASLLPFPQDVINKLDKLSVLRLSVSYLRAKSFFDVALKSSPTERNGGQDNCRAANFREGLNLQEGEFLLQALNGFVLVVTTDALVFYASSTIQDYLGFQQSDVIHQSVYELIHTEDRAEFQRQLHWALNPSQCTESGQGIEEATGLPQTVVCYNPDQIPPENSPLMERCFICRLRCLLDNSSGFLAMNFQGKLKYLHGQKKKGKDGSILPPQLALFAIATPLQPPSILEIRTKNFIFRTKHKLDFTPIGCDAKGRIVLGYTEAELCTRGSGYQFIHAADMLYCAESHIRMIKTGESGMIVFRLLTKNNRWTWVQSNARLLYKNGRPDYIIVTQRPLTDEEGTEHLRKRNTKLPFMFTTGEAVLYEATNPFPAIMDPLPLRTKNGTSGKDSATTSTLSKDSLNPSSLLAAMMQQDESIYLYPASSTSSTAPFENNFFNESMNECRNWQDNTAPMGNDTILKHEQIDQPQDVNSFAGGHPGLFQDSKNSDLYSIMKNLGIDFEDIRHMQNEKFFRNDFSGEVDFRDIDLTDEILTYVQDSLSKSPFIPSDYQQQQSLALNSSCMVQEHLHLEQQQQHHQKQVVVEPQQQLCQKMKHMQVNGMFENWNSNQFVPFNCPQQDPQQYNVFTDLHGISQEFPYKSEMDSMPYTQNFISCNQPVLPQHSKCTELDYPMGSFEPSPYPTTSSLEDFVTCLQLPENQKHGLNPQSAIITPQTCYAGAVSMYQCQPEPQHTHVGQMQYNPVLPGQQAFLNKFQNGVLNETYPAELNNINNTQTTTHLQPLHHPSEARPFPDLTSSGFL
Test: qHTS assay to identify small molecule that activate the aryl hydrocarbon receptor (AhR) signaling pathway (AID 743085);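 further: HG2L7.5c1 human HepG2 liver cells with stably integrated DRE-driven firefly reporter; nearly all actives have a fitted effect of over 15% in size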
Conditions: HepG2 AhR-luc (HG2L7.5c1), luciferase, 24 h; series mostly up to 70.3 µM
How it was run: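 HepG2 cells stably carrying a 20-DRE firefly luciferase reporter (HG2L7.5c1) treated with compound for 24 hr at 37C. Luciferase read by ONE-Glo luminescence, with CellTiter-Fluor viability read first.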

SMILES | Potency
CC(C)C1CCC(Cc2ccc(Cl)cc2)C1(O)Cn1cncn1 (configuration not stated) | inactive
CCCCCCCCCCCCCCCCCCn1cc[n+](C)c1 | inactive
O=C(O)COc1nc(Cl)c(Cl)cc1Cl | inactive
O=C(CCl)C(Cl)Cl | inactive

Tested on: not listed separately
Test: qHTS assay to identify small molecule that activate the aryl hydrocarbon receptor (AhR) signaling pathway - cell viability counter screen (AID 743086); further: nearly all actives have a fitted effect of over 45% in size; further: potency means the concentration at half of the fitted maximal effect
Conditions: HepG2-AhR-luc viability, CellTiter-Fluor, 24 h; series mostly up to 70.3 µM
How it was run: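 Cytotoxicity counter screen: CellTiter-Fluor signal (30 min, 37 C) in 4000 HepG2 cells/well carrying the DRE-luciferase reporter, following 24 h compound exposure at 37 C.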

SMILES | Potency
O=CC(Br)(Br)Br | 48.4 µM (active)
OC(c1ccc(Cl)cc1)(c1ccc(Cl)cc1)C(Cl)(Cl)Cl | inactive
O=C(CCl)Nc1ccccc1 | 61.1 µM (active)
Fc1ccc(Oc2ccnc3cc(Cl)cc(Cl)c23)cc1 | inactive
Cn1cc(C2=C(c3cn(C4CCN(Cc5ccccn5)CC4)c4ccccc34)C(=O)NC2=O)c2ccccc21 | inactive
CC(c1ccc(O)cc1)c1ccc(O)cc1 | inactive
CC(=O)/C=C/c1ccc2c(c1)OCO2 | inactive
c1ccc(Nc2ccc3ccccc3c2)cc1 | inactive
Clc1ccc(CO/N=C(\Cn2ccnc2)c2ccc(Cl)cc2Cl)c(Cl)c1 | inactive
CCOCCOC(C)=O | inactive
Cc1c(Cl)c(=O)oc2cc(OP(=O)(OCCCl)OCCCl)ccc12 | inactive
Nc1ccccc1C(=O)Oc1ccc2ccccc2c1 | inactive
CC1(C)C(/C=C(\Cl)C(F)(F)F)C1C(=O)OC(C#N)c1cccc(Oc2ccccc2)c1 (configuration not stated) | inactive
CCCN(CCC)c1c([N+](=O)[O-])cc(S(N)(=O)=O)cc1[N+](=O)[O-] | 44.4 µM (active)
O=C(O)C1C2CCC(O2)C1C(=O)O (configuration not stated) | inactive
BrC(Br)C(Br)(Br)Br | inactive
Oc1ccc2ccc3cccc4ccc1c2c34 | inactive
Nc1ccc(Cc2ccc(N)c(Cl)c2)cc1Cl | inactive

Reference: PubChem BioAssay (Tox21)
